Source: PubChem (several laboratories)
NCF1 inh = blocks human p47phox regulatory protein of NADPH oxidases. p47phox/p22phox peptide binding, fluorescence polarization, 2 h. inhibition, % at 24.7 µM. 220,000 tested, 0.53% active;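 active = inhibition above about 30%, limit read from the data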;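 note: 0% = p47phox with labelled peptide and 100% = labelled peptide alone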
Bim-Mcl-1 = inhibitors of Bim-Mcl-1 interaction, human | Q07820 | Bead-based flow cytometry, Bim peptide-Mcl-1 binding | inhibition, % at 10 µM | 190,000 tested, 0.1% active; in the data active = inhibition above about 40%;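 note: 0% = no compound tracer wells and 100% = peptide blocker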
Target sequence (Q07820 whole entry, looked up): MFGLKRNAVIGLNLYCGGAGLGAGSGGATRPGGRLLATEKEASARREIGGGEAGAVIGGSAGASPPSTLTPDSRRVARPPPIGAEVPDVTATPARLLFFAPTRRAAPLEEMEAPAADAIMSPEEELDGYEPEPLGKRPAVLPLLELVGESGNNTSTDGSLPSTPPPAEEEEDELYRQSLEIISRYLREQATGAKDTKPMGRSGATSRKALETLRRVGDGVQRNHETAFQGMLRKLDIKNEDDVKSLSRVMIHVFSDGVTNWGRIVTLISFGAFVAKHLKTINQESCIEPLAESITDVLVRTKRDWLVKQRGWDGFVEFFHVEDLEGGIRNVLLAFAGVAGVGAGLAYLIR
Mcl1 Bid PPI = disrupts binding of human Mcl-1 to Bid peptide. TR-FRET Mcl-1/Bid-Dy647 peptide binding, 1536-well. inhibition, % at 21.7 µM. 220,000 tested, 0.97% active. AID 1021;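 active = compounds that cut the binding signal by more than half at the single screening dose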;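 note: His-tagged Mcl-1 with europium anti-His antibody binding Bid BH3 peptide; 0% = Mcl-1 plus peptide wells and 100% = peptide-only wells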
14-3-3 Bad inh = disrupts binding of bovine 14-3-3 zeta to phospho-Bad peptide; P63103; TR-FRET 14-3-3zeta/Dy647-pBad peptide displacement, 1 h; inhibition, % at 21.7 µM; 220,000 tested, 0.71% active; AID 781;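 active = inhibition above about 70%, limit read from the data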;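 note: 0% = full 14-3-3 plus peptide FRET controls and 100% = background without 14-3-3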
Target sequence (P63103 whole entry, looked up): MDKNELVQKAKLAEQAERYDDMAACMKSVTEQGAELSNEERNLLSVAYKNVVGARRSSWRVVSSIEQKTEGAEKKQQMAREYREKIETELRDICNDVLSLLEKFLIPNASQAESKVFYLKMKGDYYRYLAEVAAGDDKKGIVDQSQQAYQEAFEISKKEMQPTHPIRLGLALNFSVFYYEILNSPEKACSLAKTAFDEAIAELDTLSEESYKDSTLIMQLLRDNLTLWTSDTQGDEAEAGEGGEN
Mcl1 Noxa PPI = disrupts binding of human Mcl-1 to Noxa peptide; TR-FRET Mcl-1/Noxa peptide binding, 2 h; inhibition, % at 21.7 µM; 220,000 tested, 1.5% active; AID 1022;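 active = compounds that cut the protein-peptide binding signal by more than 50% relative to plate controls in a single-dose test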;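 note: His-tagged Mcl-1 with rhodamine Noxa BH3 peptide and terbium anti-His antibody; 0% = Mcl-1 plus Noxa peptide wells and 100% = peptide-only wells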
m-calpain inh = calpain II (pig) inhibition; purified calpain II, fluorogenic peptide substrate, 30 min; inhibition, % at 16 µM; 220,000 tested, 0.37% active; AID 1236;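 active = inhibition above about 50%, limit read from the data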
An asterisk follows results filed as active; [ ] = another dose, or the depositor's remark. The list is not random: actives were taken first. Their share in the collection is about 3.4%.

How did Nc1c(C(=O)NC2CC2)sc2nc3c(c(-c4ccco4)c12)CC/C3=C/c1ccco1 do in these assays?
NCF1 inh: 8; Bim-Mcl-1: 35; Mcl1 Bid PPI: 84*; 14-3-3 Bad inh: -8; Mcl1 Noxa PPI: 97*; m-calpain inh: -21

What do the screens show for `CCOc1ccc(-c2nc(N)ncc2-c2ccccc2)c(O)c1`?
NCF1 inh: -7; Bim-Mcl-1: -2; Mcl1 Bid PPI: 51*; 14-3-3 Bad inh: 14; Mcl1 Noxa PPI: 26; m-calpain inh: -18

What do the screens show for `COc1cc(S(=O)(=O)Nc2cccc(C)c2)ccc1NC(=O)c1ccncc1`?
NCF1 inh: -7; Bim-Mcl-1: -4; Mcl1 Bid PPI: 95*; 14-3-3 Bad inh: -1; Mcl1 Noxa PPI: 12; m-calpain inh: 19

How did Cc1cc2nnc(SCC(=O)N3C(C)CCCC3C)n2c(N)n1 (stereo unspecified) do in these assays?
NCF1 inh: 54*; Bim-Mcl-1: 0; Mcl1 Bid PPI: -6; 14-3-3 Bad inh: 6; Mcl1 Noxa PPI: 1; m-calpain inh: -11

What do the screens show for `OCCN(Cc1ccccc1)Cc1ccc(F)c(F)c1`?
NCF1 inh: -6; Bim-Mcl-1: 2; Mcl1 Bid PPI: 12; 14-3-3 Bad inh: 38; Mcl1 Noxa PPI: 22; m-calpain inh: -19

Results for C/C(=N\NC(=O)c1c(Cl)c(C)nn1C)c1ccc(NC(=O)COc2ccc(Cl)cc2C)cc1 ?
NCF1 inh: 4; Bim-Mcl-1: -3; Mcl1 Bid PPI: 0; 14-3-3 Bad inh: 0; Mcl1 Noxa PPI: -5; m-calpain inh: -285

What do the screens show for `Cc1nc2ccccc2n2c(O)c(CC(=O)O)cc12`?
NCF1 inh: 35*; Bim-Mcl-1: -1; Mcl1 Bid PPI: -29; 14-3-3 Bad inh: -2; Mcl1 Noxa PPI: 17; m-calpain inh: -85

What do the screens show for `Cc1ccc(C(C)C)c(OCCN(C)C)c1`?
NCF1 inh: 0; Bim-Mcl-1: -7; Mcl1 Bid PPI: 60*; 14-3-3 Bad inh: 22; Mcl1 Noxa PPI: 24; m-calpain inh: 2

What do the screens show for `CC(=O)NN1C(=O)/C(=C\c2ccc(O)cc2)SC1=S`?
NCF1 inh: -158; Bim-Mcl-1: 0; Mcl1 Bid PPI: -66; 14-3-3 Bad inh: -13; Mcl1 Noxa PPI: -16; m-calpain inh: -26

What do the screens show for `Cc1ccc(C)c(S(=O)(=O)Nc2cc(SCC(=O)O)c(O)c3ccccc23)c1`?
NCF1 inh: 7; Bim-Mcl-1: 4; Mcl1 Bid PPI: -16; 14-3-3 Bad inh: 84*[fluorescence artefact?]; Mcl1 Noxa PPI: 79*; m-calpain inh: 16

What do the screens show for `C/C(=N\NC(=O)NC1CCCCC1)c1ccco1`?
NCF1 inh: -5; Bim-Mcl-1: -2; Mcl1 Bid PPI: -14; 14-3-3 Bad inh: -6; Mcl1 Noxa PPI: 0; m-calpain inh: -8

Results for O=C(CSc1nc(C2CC2)nc2ccccc12)N1c2ccccc2Sc2ccccc21 ?
NCF1 inh: -37; Bim-Mcl-1: -1; Mcl1 Bid PPI: -20; 14-3-3 Bad inh: 1; Mcl1 Noxa PPI: -13; m-calpain inh: -162

Results for Cc1ccc(CS(=O)(=O)Cc2ccc(C(=O)NCC3CCCO3)o2)cc1 (stereo unspecified) ?
NCF1 inh: -8; Bim-Mcl-1: -3; Mcl1 Bid PPI: -14; 14-3-3 Bad inh: 11; Mcl1 Noxa PPI: 7; m-calpain inh: -5

How did COc1ccc(-c2cc3nc4ccccc4n3c(N)c2C#N)cc1 do in these assays?
NCF1 inh: 19; Mcl1 Bid PPI: 72*; 14-3-3 Bad inh: 71*; Mcl1 Noxa PPI: 81*; m-calpain inh: -135

How did Cc1ccnc(NC(c2ccccc2O)c2oc(CO)cc(=O)c2O)c1 (stereo unspecified) do in these assays?
NCF1 inh: -4; Bim-Mcl-1: 0; Mcl1 Bid PPI: 10; 14-3-3 Bad inh: 18; Mcl1 Noxa PPI: 70*; m-calpain inh: -4

Results for O=C(COC(=O)c1cc2ccccc2oc1=O)Nc1cccc(S(=O)(=O)N2CCCCCC2)c1 ?
NCF1 inh: 2; Bim-Mcl-1: -1; Mcl1 Bid PPI: -23; 14-3-3 Bad inh: 10; Mcl1 Noxa PPI: 0; m-calpain inh: -6

How did O=C(Cn1cccc1C(=O)c1ccccc1)NCc1ccc2c(c1)OCO2 do in these assays?
NCF1 inh: -2; Bim-Mcl-1: 0; Mcl1 Bid PPI: -8; 14-3-3 Bad inh: 3; Mcl1 Noxa PPI: 4; m-calpain inh: -11

What do the screens show for `Oc1cc2c(cc1O)C1c3ccc(O)c(O)c3OCC1(O)C2` (stereo unspecified)?
NCF1 inh: -62; Bim-Mcl-1: 8; Mcl1 Bid PPI: -65; 14-3-3 Bad inh: 27; Mcl1 Noxa PPI: 82*; m-calpain inh: -5

How did O=C(NCc1ccco1)C1CCN(Cc2ccc(F)cc2)CC1 do in these assays?
NCF1 inh: -1; Bim-Mcl-1: 4; Mcl1 Bid PPI: 28; 14-3-3 Bad inh: 80*; Mcl1 Noxa PPI: 33; m-calpain inh: -3

Results for CCC(C)(C)c1nnc(NC(=O)c2ccc([N+](=O)[O-])cc2)s1 ?
NCF1 inh: -12; Bim-Mcl-1: -2; Mcl1 Bid PPI: 6; 14-3-3 Bad inh: 0; Mcl1 Noxa PPI: 10; m-calpain inh: -29

How did COc1ccc(N2C(=O)CC(S/C(N)=N/N=C/c3ccnc4ccccc34)C2=O)cc1 (stereo unspecified) do in these assays?
NCF1 inh: 27; Bim-Mcl-1: -3; Mcl1 Bid PPI: 81*; 14-3-3 Bad inh: 75*[fluorescence artefact?]; Mcl1 Noxa PPI: 35; m-calpain inh: -104

How did CCOC(=O)c1sc2ncnc(NCc3ccco3)c2c1C do in these assays?
NCF1 inh: -12; Bim-Mcl-1: -3; Mcl1 Bid PPI: -13; 14-3-3 Bad inh: -13; Mcl1 Noxa PPI: 23; m-calpain inh: -58

How did COc1ccc(CNC(=O)c2n[nH]c3ccccc23)cc1OC do in these assays?
NCF1 inh: 7; Bim-Mcl-1: 0; Mcl1 Bid PPI: 55*; 14-3-3 Bad inh: 4; Mcl1 Noxa PPI: 5; m-calpain inh: 23

Results for Cc1cc(C)cc(OCC(=O)OCC(=O)Nc2c(C)n(C)n(-c3ccccc3)c2=O)c1 ?
NCF1 inh: -2; Bim-Mcl-1: -1; Mcl1 Bid PPI: -10; 14-3-3 Bad inh: -13; Mcl1 Noxa PPI: -15; m-calpain inh: -24

Results for Cn1c(=O)c2c(nc(N/N=C/c3ccc(OC(=O)c4ccco4)cc3)n2Cc2ccccc2Cl)n(C)c1=O ?
NCF1 inh: -10; Bim-Mcl-1: -6; Mcl1 Bid PPI: -19; 14-3-3 Bad inh: 0; Mcl1 Noxa PPI: 14; m-calpain inh: -16

What do the screens show for `O=C(/C=C/c1ccc(F)cc1)Nc1ccc(S(=O)(=O)Nc2ncccn2)cc1`?
NCF1 inh: 120*; Mcl1 Bid PPI: -16; 14-3-3 Bad inh: -4; Mcl1 Noxa PPI: 8; m-calpain inh: 19

What do the screens show for `Fc1ccc(C(Nc2ccccn2)c2c[nH]c3ccccc23)cc1` (stereo unspecified)?
NCF1 inh: 3; Bim-Mcl-1: 0; Mcl1 Bid PPI: -11; 14-3-3 Bad inh: -11; Mcl1 Noxa PPI: 11; m-calpain inh: -16

What do the screens show for `CN(C)S(=O)(=O)N1CCN(c2cccc(Cl)c2)CC1`?
NCF1 inh: -3; Bim-Mcl-1: 9; Mcl1 Bid PPI: -8; 14-3-3 Bad inh: -20; Mcl1 Noxa PPI: 55*; m-calpain inh: 17
